Data: PubChem BioAssay (EPA / NIEHS)
Records with an inconclusive call do not appear. Activity calls are given as the source filed them. Rule for the calls: active = hit-call score of the fitted dose curve at least 0.9, where 1 is the maximum; inconclusive = response in the unintended direction; inactive = score below 0.9.

Tests used:
[1] = target: human Matrix Metalloproteinase-9 (MMP9), MMP9 (gene 4318) (UniProt P14780); experiment: NVS_ENZ_hMMP9: NovaScreen (NVS) Enzymatic Assay for human Matrix Metalloproteinase-9 (MMP9) (AID 2283190);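 note: cell-free recombinant MMP9 protease activity read by fluorescent substrate signal; active means inhibition seen as loss of fluorescence signal versus DMSO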
Chain of human Matrix Metalloproteinase-9 (MMP9), MMP9 (gene 4318) (P14780 whole entry, looked up): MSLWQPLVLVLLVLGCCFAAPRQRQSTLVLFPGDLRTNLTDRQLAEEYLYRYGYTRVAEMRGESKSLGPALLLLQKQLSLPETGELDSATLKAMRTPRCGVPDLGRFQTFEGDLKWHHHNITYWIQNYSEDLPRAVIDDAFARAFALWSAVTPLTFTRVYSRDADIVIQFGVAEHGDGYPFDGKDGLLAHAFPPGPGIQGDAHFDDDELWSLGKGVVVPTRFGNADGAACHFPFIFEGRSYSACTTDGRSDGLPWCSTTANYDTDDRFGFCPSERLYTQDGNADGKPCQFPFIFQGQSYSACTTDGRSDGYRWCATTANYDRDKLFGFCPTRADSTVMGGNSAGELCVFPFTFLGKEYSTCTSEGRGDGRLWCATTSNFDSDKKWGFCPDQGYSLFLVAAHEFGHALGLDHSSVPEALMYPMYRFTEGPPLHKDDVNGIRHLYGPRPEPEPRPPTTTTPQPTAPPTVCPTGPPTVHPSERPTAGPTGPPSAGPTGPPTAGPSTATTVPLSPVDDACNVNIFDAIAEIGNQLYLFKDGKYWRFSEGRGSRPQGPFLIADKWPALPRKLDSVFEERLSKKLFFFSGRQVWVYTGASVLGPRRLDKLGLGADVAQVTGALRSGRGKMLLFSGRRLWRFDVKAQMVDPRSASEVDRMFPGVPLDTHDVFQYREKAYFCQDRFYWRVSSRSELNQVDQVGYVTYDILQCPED
Procedure, shortened: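 Extracted enzyme, fluorescent substrate, 1 h post-dose read. Single conc 25 uM in duplicate, then concentration series for actives. Activity = signal loss relative to DMSO negative control.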

[2] = target: human p21 Activated Kinase 4 (PAK4), PAK4 (gene 10298) (UniProt O96013); experiment: NVS_ENZ_hPAK4: NovaScreen (NVS) Enzymatic Assay for human p21 Activated Kinase 4 (PAK4) (AID 2283189)
Chain of human p21 Activated Kinase 4 (PAK4), PAK4 (gene 10298) (O96013 whole entry, looked up): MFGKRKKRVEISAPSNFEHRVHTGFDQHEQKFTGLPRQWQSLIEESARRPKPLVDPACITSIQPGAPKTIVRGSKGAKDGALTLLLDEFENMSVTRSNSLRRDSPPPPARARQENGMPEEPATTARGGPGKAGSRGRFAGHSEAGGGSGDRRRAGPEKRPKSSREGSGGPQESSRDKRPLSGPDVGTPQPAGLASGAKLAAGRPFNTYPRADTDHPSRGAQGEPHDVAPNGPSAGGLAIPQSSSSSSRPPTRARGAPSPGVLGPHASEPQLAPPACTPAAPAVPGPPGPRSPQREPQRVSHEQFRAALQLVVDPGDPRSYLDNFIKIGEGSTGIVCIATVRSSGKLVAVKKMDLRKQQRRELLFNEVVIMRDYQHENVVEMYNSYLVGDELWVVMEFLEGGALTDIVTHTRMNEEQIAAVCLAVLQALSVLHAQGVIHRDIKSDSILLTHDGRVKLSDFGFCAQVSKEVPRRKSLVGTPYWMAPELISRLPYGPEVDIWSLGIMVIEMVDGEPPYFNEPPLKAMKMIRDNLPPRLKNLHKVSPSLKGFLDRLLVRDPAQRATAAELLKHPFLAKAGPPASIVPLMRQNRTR
Procedure, shortened: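 Cell-free recombinant human PAK4 activity assay; fluorescent substrate and product separated by electrophoretic mobility shift, read 1 h after dosing. Initially tested in duplicate at 25 uM, relative to DMSO baseline.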

[3] = target: Collagenase 3 (Homo sapiens) (UniProt P45452); experiment: NVS_ENZ_hMMP13: NovaScreen (NVS) Enzymatic Assay for human Matrix Metalloproteinase-13 (MMP13) (AID 2283182)
Procedure, shortened: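 Recombinant MMP13 cleaving fluorescent substrate, cell-free, measured 1 h after dosing. Primary duplicate screen at 25 uM; actives tested in concentration-response up to 50 uM; loss of signal relative to DMSO.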

[4] = target: human Matrix Metalloproteinase-7 (MMP7), MMP7 (gene 4316) (UniProt P09237); experiment: NVS_ENZ_hMMP7: NovaScreen (NVS) Enzymatic Assay for human Matrix Metalloproteinase-7 (MMP7) (AID 2283183)
Chain of human Matrix Metalloproteinase-7 (MMP7), MMP7 (gene 4316) (P09237 whole entry, looked up): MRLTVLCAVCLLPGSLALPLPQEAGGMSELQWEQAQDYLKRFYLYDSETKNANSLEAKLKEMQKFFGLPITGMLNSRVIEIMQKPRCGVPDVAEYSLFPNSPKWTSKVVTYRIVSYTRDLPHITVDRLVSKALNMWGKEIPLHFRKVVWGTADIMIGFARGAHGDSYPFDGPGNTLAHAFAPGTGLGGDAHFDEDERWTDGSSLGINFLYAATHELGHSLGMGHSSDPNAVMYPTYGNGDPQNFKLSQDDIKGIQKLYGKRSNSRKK
Procedure: NVS_ENZ_hMMP7 is a biochemical, single-readout assay that uses extracted gene-proteins in a cell-free assay. Measurements were taken 1 hour after chemical dosing in a 96-well plate.NVS_ENZ_hMMP7 is one of one assay component(s) measured or calculated from the NVS_ENZ_hMMP7 assay. It is designed to make measurements of enzyme activity, a form of enzyme reporter, as detected with fluorescence intensity signals by Fluorescence technology.Data from the assay component NVS_ENZ_hMMP7 was analyzed into 1 assay endpoint. This assay endpoint, NVS_ENZ_hMMP7, was analyzed in the positive analysis fitting direction relative to DMSO as the negative control and baseline of activity. Using a type of enzyme reporter, loss-of-signal activity can be used to understand changes in the enzymatic activity as they relate to the gene MMP7. Furthermore, this assay endpoint can be referred to as a primary readout, because this assay has produced multiple assay endpoints where this one serves a enzymatic activity function. To generalize the intended target to other relatable targets, this assay endpoint is annotated to the protease intended target family, where the subfamily is matrix metalloproteinase.
Binding assays used specific radioligands (tritiated, iodinated) with non-radioactive competitive displacement ligands in agonist or antagonist protocols (as indicated) and various reference compounds and inhibitors to titrate specific binding to receptors and transporters. Most enzyme assays (CYPs, kinases, phosphatases, proteases, HDACs) used recombinant protein and specific substrates (fluorescence mostly, some colorimetric and radioactive) and inhibitors, followed by a biochemical separation of substrate and product. All assays for the biochemical HTS were initially run in duplicate at a single concentration (10 uM for CYP450 assays and 25 uM for all others). Assay-chemical combinations meeting a pre-defined threshold (e.g., 30% inhibition and other criteria defined below) were then run in singleton concentration-response format with maximum concentration of 20 uM for CYPs and 50 uM for all others. Each assay was run with positive and negative controls, and concurrent controls on every plate. The follow-up (secondary) screen tested active chemical-pairs in concentration series, as well as a few additional assays not tested in the primary screen, some selected negative inactives, and several cases re-run in the concentration series for confirmatory purposes.

[5] = target: human MET Proto-Oncogene, Receptor Tyrosine Kinase (MET), MET (gene 4233) (UniProt P08581); experiment: NVS_ENZ_hMet: NovaScreen (NVS) Enzymatic Assay for human MET Proto-Oncogene, Receptor Tyrosine Kinase (MET) (AID 2283180)
Chain of human MET Proto-Oncogene, Receptor Tyrosine Kinase (MET), MET (gene 4233) (P08581 whole entry, looked up): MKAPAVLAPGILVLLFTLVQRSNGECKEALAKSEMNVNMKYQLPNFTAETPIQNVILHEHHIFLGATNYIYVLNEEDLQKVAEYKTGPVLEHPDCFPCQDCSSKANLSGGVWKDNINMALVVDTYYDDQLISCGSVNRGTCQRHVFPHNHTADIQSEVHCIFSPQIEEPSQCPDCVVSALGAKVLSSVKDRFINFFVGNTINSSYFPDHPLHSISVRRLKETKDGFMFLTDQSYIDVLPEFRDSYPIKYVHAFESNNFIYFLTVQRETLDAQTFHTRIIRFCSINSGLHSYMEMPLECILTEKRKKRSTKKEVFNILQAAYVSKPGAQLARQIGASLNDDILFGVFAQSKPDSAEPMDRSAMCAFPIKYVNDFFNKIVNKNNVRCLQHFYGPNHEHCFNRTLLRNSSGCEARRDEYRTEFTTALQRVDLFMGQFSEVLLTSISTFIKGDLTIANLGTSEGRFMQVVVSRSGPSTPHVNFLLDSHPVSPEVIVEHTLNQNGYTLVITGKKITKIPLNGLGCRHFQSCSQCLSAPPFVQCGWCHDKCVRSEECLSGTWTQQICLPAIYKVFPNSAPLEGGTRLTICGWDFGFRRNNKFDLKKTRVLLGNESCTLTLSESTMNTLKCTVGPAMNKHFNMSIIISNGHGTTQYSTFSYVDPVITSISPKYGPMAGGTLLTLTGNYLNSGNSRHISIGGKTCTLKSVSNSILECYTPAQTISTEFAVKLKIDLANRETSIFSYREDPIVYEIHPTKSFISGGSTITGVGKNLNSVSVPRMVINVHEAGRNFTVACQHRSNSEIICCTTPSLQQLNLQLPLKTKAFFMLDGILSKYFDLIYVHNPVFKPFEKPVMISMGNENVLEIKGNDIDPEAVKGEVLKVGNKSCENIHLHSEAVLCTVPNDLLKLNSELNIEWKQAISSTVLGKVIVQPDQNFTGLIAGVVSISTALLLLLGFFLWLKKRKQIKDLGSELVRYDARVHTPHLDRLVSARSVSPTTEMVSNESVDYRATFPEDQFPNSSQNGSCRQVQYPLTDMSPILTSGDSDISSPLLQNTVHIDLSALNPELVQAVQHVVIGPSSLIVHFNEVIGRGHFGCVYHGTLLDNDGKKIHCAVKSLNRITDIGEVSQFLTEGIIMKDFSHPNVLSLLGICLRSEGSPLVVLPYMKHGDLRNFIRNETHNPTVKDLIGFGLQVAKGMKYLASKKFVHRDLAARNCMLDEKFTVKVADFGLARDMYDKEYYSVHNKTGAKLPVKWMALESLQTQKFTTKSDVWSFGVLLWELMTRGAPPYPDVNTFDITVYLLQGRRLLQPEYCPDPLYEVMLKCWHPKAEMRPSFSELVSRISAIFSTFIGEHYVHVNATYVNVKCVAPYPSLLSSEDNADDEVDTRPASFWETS
Procedure, shortened: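 Cell-free MET kinase assay using recombinant protein and fluorescent substrate, with mobility-shift separation; read 1 h after dosing. Primary duplicate at 25 uM; actives in singleton concentration-response to 50 uM maximum. Signal loss versus DMSO.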

[6] = target: human Mitogen- and Stress-activated Protein Kinase-1 (Msk1), RPS6KA5 (gene 9252) (UniProt O75582); experiment: NVS_ENZ_hMsk1: NovaScreen (NVS) Enzymatic Assay for human Mitogen- and Stress-activated Protein Kinase-1 (Msk1) (AID 2283187)
Procedure, shortened: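 Recombinant kinase with fluorescent substrate; product separated by electrophoretic mobility shift, read 1 h after dosing. Screened in duplicate at 25 uM; hits (e.g. ≥30% inhibition) tested in concentration–response up to 50 uM. DMSO baseline.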

[7] = target: human NIMA (Never In Mitosis Gene A)-Related Kinase 2 (NEK2), NEK2 (gene 4751) (UniProt P51955); experiment: NVS_ENZ_hNEK2: NovaScreen (NVS) Enzymatic Assay for human NIMA (Never In Mitosis Gene A)-Related Kinase 2 (NEK2) (AID 2283188)
Chain of human NIMA (Never In Mitosis Gene A)-Related Kinase 2 (NEK2), NEK2 (gene 4751) (P51955 whole entry, looked up): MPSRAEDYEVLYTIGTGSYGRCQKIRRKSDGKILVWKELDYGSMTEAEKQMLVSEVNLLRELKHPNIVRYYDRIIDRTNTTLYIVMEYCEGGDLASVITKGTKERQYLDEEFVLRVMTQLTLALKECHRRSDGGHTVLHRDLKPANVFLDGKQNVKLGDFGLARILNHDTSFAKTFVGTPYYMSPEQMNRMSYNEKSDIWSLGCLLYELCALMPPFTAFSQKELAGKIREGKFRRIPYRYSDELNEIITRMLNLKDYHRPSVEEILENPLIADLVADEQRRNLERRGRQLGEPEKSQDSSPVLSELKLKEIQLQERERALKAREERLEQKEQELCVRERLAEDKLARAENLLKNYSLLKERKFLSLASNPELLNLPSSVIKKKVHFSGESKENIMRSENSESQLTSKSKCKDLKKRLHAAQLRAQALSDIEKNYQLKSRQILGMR
Procedure: NVS_ENZ_hNEK2 is a biochemical, single-readout assay that uses extracted gene-proteins in a cell-free assay. Measurements were taken 1 hour after chemical dosing in a 384-well plate.NVS_ENZ_hNEK2 is one of one assay component(s) measured or calculated from the NVS_ENZ_hNEK2 assay. It is designed to make measurements of enzyme activity, a form of enzyme reporter, as detected with fluorescence intensity signals by Fluorescence and electrophoretic mobility shift technology.Data from the assay component NVS_ENZ_hNEK2 was analyzed into 1 assay endpoint. This assay endpoint, NVS_ENZ_hNEK2, was analyzed in the positive analysis fitting direction relative to DMSO as the negative control and baseline of activity. Using a type of enzyme reporter, loss-of-signal activity can be used to understand changes in the enzymatic activity as they relate to the gene NEK2. Furthermore, this assay endpoint can be referred to as a primary readout, because this assay has produced multiple assay endpoints where this one serves a enzymatic activity function. To generalize the intended target to other relatable targets, this assay endpoint is annotated to the kinase intended target family, where the subfamily is serine/threonine kinase. […]

[8] = target: human Matrix Metalloproteinase-1 (MMP1), MMP1 (gene 4312) (UniProt P03956); experiment: NVS_ENZ_hMMP1: NovaScreen (NVS) Enzymatic Assay for human Matrix Metalloproteinase-1 (MMP1) (AID 2283181)
Chain of human Matrix Metalloproteinase-1 (MMP1), MMP1 (gene 4312) (P03956 whole entry, looked up): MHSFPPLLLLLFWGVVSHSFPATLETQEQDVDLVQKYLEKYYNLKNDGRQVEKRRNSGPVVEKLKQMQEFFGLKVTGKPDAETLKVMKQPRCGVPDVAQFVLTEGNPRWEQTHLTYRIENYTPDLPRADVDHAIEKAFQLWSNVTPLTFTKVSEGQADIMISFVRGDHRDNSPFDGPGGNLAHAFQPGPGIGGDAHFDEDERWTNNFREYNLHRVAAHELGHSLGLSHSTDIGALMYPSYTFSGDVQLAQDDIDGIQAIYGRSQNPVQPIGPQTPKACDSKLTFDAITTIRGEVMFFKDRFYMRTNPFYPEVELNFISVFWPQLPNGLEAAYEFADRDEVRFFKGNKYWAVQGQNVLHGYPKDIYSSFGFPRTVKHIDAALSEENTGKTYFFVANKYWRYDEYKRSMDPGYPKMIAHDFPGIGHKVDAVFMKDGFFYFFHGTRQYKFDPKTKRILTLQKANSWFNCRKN
Procedure, shortened: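 Human MMP1 enzyme activity measured by fluorescence 1 h after dosing, cell-free, with a specific substrate. Screened in duplicate at 25 uM; hits (e.g. 30% inhibition) run in concentration-response up to 50 uM; loss of signal versus DMSO.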

[9] = target: human Matrix Metalloproteinase-2 (MMP2), MMP2 (gene 4313) (UniProt P08253); experiment: NVS_ENZ_hMMP2: NovaScreen (NVS) Enzymatic Assay for human Matrix Metalloproteinase-2 (MMP2) (AID 2283184)
Chain of human Matrix Metalloproteinase-2 (MMP2), MMP2 (gene 4313) (P08253 whole entry, looked up): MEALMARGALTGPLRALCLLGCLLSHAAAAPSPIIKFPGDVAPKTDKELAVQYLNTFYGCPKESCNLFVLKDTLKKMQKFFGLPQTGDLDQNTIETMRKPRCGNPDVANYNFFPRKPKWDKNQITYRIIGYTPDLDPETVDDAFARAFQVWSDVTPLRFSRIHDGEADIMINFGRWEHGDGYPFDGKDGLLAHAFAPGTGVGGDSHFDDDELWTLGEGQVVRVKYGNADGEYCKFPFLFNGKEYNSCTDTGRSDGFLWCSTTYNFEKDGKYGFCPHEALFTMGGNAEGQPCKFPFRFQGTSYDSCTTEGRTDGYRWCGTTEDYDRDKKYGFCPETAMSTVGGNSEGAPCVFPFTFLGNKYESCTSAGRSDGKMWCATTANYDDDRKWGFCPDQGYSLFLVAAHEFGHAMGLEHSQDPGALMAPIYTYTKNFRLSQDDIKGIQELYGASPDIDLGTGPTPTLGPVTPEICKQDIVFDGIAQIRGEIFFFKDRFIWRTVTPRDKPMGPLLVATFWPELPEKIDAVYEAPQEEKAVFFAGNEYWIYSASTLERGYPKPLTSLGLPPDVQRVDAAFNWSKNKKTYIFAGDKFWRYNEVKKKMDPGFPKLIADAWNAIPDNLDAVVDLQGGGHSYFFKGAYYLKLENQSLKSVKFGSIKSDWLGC
Procedure, shortened: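 Cell-free recombinant MMP2 activity with a fluorescent substrate, read 1 h after dosing. Primary screen in duplicate at 25 uM; actives then run in concentration series; loss of signal fitted versus DMSO.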

[10] = target: human Matrix Metalloproteinase-3 (MMP3), MMP3 (gene 4314) (UniProt P08254); experiment: NVS_ENZ_hMMP3: NovaScreen (NVS) Enzymatic Assay for human Matrix Metalloproteinase-3 (MMP3) (AID 2283185)
Chain of human Matrix Metalloproteinase-3 (MMP3), MMP3 (gene 4314) (P08254 whole entry, looked up): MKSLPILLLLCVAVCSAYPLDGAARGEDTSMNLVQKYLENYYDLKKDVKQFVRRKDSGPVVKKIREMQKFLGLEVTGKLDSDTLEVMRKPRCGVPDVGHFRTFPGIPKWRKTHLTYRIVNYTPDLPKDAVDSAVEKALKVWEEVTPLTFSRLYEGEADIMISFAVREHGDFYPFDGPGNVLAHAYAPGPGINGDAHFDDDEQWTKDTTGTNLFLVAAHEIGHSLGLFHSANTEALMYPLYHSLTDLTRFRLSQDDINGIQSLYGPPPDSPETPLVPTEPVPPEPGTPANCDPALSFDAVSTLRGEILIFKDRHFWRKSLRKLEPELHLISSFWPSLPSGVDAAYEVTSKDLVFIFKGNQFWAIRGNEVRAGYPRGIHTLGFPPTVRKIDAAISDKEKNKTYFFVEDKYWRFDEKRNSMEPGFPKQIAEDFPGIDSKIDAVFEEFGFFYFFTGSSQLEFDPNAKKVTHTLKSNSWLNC
Procedure, shortened: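 Cell-free recombinant human MMP3 activity, fluorescence intensity read 1 h after dosing. Primary screen duplicate at 25 uM, actives retested in concentration series; loss of signal vs DMSO baseline.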

C1=Cc2cccc3cccc1c23 was tested. Which outcome [1] did it give?
Its outcome is “inactive”.

For COc1cc(C=O)cc2c1[C@H](COC(N)=O)[C@]1(OC(C)=O)ON2C[C@H]2[C@@H]1N2C(C)=O, which outcome [2] is on record?
The outcome was “inactive”.

Which outcome [3] does the source give for O=C(Nc1ccccc1)c1ccccc1I here?
The outcome was “inactive”.

What about the outcome [4] of the same molecule?
The outcome was “inactive”.

What does the source list for CCNS(=O)(=O)C(F)(F)C(F)(F)C(F)(F)C(F)(F)C(F)(F)C(F)(F)C(F)(F)C(F)(F)F?
outcome [5]: inactive; outcome [4]: inactive; outcome [6]: inactive; outcome [7]: inactive; outcome [2]: inactive

How did the outcome [4] turn out when CC(C)N(Cc1ccccc1)C(=O)C(C)(C)C was run?
Its outcome is “inactive”.

With CC(C)COC(=O)c1ccccc1C(=O)OCC(C)C as the molecule, how does the outcome [4] read?
Its outcome is “inactive”.

How did the outcome [8] turn out when Oc1ccccc1Cl was run?
The outcome was “inactive”.

What about the outcome [9] of the same molecule?
Its outcome is “inactive”.

And the outcome [10]?
Its outcome is “inactive”.

Which results are given for CCCCCOC(=O)c1ccccc1C(=O)OCCCCC?
outcome [9]: inactive; AC50 [1]: 12.6 µM (active)

How did the AC50 [4] turn out when CCC[CH2][Sn]([Cl])([CH2]CCC)[CH2]CCC was run?
The AC50 was 12.8 µM (active).

For c1ccc(C2CO2)cc1 (centres undefined), which outcome [1] is on record?
Its outcome is “inactive”.

For CCN(CC)N=O, which outcome [6] is on record?
The outcome was “inactive”.

For Nc1ccc(N=Nc2ccccc2)cc1, which AC50 [8] is on record?
Its AC50 is 16.9 µM (active).

With O=[N+]([O-])c1ccc(Oc2ccc(Cl)cc2Cl)cc1 as the molecule, how does the outcome [8] read?
The outcome was “inactive”.

What about the outcome [1] of the same molecule?
The outcome was “inactive”.

How did the AC50 [8] turn out when COP(=S)(OC)SCN1C(=O)c2ccccc2C1=O was run?
The AC50 was 11.7 µM (active).

With Cn1cc(-c2ccccc2)c(=O)c(-c2cccc(C(F)(F)F)c2)c1 as the molecule, how does the outcome [2] read?
The outcome was “inactive”.

With ClCCOCCCl as the molecule, how does the outcome [10] read?
Its outcome is “inactive”.

Which AC50 [10] does the source give for c1ccc2c(c1)-c1cccc3cccc-2c13 here?
The AC50 was 5.24 µM (active).

How did the outcome [7] turn out when CCCCC(CC)COC(=O)c1ccc(C(=O)OCC(CC)CCCC)c(C(=O)OCC(CC)CCCC)c1 (centres undefined) was run?
Its outcome is “inactive”.

For CCOc1cccc(C2(N3CCN(c4ccccc4)CC3)CCC(C)CC2)c1 (centres undefined), which outcome [8] is on record?
Its outcome is “inactive”.

And the AC50 [3]?
Its AC50 is 17.7 µM (active).

With CC(C)(C)C(O)(CCc1ccc(Cl)cc1)Cn1cncn1 (centres undefined) as the molecule, how does the outcome [9] read?
The outcome was “inactive”.

What about the outcome [10] of the same molecule?
The outcome was “inactive”.

Clc1ccc(C(c2ccc(Cl)cc2)C(Cl)(Cl)Cl)cc1 was tested. Which outcome [9] did it give?
The outcome was “inactive”.

And the outcome [1]?
Its outcome is “inactive”.

Which outcome [2] does the source give for Cc1cc(N=Nc2ccccc2C)ccc1N here?
Its outcome is “inactive”.

With CNC(=O)Oc1cccc2c1OC(C)(C)C2 as the molecule, how does the outcome [9] read?
Its outcome is “inactive”.

With Clc1ccc(Cl)c(Cl)c1 as the molecule, how does the outcome [10] read?
Its outcome is “inactive”.

Which AC50 [9] does the source give for CN(C)C(=O)Nc1ccc(Cl)cc1 here?
The AC50 was 17.9 µM (active).

What about the outcome [10] of the same molecule?
The outcome was “inactive”.

[As]#[In] was tested. Which outcome [4] did it give?
Its outcome is “inactive”.

Which outcome [5] does the source give for O=[N+]([O-])C(Br)(CO)CO here?
The outcome was “inactive”.

With Cc1ccc(N=C=O)cc1N=C=O as the molecule, how does the AC50 [3] read?
Its AC50 is 4.21 µM (active).

What about the AC50 [9] of the same molecule?
Its AC50 is 10.3 µM (active).

What about the AC50 [10] of the same molecule?
The AC50 was 40 µM (active).

And the outcome [1]?
Its outcome is “inactive”.

With Nc1ccc(Oc2ccc(N)cc2)cc1 as the molecule, how does the AC50 [9] read?
Its AC50 is 19.2 µM (active).

For CN(C)[C@@H]1C(=O)C(C(N)=O)=C(O)[C@@]2(O)C(=O)C3=C(O)c4c(O)cccc4[C@@](C)(O)[C@H]3C[C@@H]12, which outcome [3] is on record?
The outcome was “inactive”.

And the outcome [10]?
The outcome was “inactive”.

Which outcome [1] does the source give for O=Cc1ccco1 here?
The outcome was “inactive”.

How did the outcome [2] turn out when C[C@]12C=CC3=C4CCC(=O)C=C4CC[C@H]3[C@@H]1CC[C@@H]2O was run?
The outcome was “inactive”.
